The supplement of paper PMC7724964

Target: T1, DVL2 416-511 DEP (domain begin residue: 416, domain end residue: 511), O14641
T1 chain: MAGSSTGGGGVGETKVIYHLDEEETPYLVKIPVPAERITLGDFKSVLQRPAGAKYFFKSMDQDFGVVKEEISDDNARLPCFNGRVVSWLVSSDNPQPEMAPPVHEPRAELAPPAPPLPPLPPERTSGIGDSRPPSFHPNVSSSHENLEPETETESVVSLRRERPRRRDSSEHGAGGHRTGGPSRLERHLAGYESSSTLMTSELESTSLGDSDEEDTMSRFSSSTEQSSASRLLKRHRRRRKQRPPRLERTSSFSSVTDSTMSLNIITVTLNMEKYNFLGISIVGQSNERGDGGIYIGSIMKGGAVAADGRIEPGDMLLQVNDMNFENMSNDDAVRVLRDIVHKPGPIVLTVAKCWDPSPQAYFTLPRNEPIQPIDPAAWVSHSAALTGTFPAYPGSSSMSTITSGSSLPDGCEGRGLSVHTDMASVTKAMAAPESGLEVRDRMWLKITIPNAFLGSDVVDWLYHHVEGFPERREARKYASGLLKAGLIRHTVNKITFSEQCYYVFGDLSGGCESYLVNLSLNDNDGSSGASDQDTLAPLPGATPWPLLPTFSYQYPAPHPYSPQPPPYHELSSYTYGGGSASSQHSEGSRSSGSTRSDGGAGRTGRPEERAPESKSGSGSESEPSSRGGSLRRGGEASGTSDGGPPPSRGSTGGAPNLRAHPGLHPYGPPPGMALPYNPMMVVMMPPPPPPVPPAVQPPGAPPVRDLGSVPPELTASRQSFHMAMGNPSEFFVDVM
Assay: phage ELISA signal ratio (GST-PRM binding over GST background); higher = stronger binding of peptide-phage to the PRM
In short: (§1)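 An M13 phage library with randomized hexadecapeptides on the gene-8 major coat protein, each peptide lacking cysteine and flanked by glycine, was selected for five rounds against human peptide recognition domains fused to the C-terminus of glutathione S-transferase (GST) and expressed in 96-well plates. Approximately 48 clones from rounds 4 and 5 went to phage ELISA. The reported value is the ELISA signal on the GST-domain fusion over the signal on GST alone, and positive clones were sequenced.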

Row | Binder | phage ELISA signal ratio
1 | PETPYFSDGMWWWVKP | 28.8
2 | PLENPTYKDGLWWWSV | 24.4
3 | KWMIDLTDWEAYWVPS | 26.7
4 | MWFWNLDEAMPIWTAM | 13.3
5 | EMWYWDAVQGVPYKQG | 23.9
6 | VFWENQHWMQDLNPEW | 26.1
7 | YQPDMRMQDGKWYWII | 20.4
8 | AYYWSITLGDIVYMVD | 16.1

Target: T2, DOK2 146-252 IRS (domain begin residue: 146, domain end residue: 252), O60496
T2 chain: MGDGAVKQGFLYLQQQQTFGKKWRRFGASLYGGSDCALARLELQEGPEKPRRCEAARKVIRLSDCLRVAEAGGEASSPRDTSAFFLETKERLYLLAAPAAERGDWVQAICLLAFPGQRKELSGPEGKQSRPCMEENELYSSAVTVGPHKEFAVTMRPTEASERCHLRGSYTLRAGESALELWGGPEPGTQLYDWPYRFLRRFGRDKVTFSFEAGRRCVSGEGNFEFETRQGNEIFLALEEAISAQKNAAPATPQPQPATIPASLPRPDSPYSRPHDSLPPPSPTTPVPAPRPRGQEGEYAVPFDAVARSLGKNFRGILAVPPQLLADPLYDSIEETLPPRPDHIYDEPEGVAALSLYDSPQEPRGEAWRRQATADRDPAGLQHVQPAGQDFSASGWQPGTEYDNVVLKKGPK
Assay: as above
In short: as §1

Row | Binder | phage ELISA signal ratio
9 | EQLWWSNPLWTEGIEE | 16.1
10 | DEWKWFDMVGTQTQTP | 16.8
11 | EWVEWVSPWMVEHGDW | 17.8
12 | QFIVWENEYYEHWGGK | 21.1
13 | EWMWMDNPGFHMTEAT | 13.6
14 | PYTWYENPLWVPSPME | 15.2
15 | HLTGQEGDWIWHWLEN | 10.4

The binders below were run against DOK4 130-237 IRS (domain begin residue: 130, domain end residue: 237), Q8TEW6 in the same assay as above.
In short: as §1

Sequence of DOK4 130-237 IRS (domain begin residue: 130, domain end residue: 237), Q8TEW6 (Q8TEW6 whole entry): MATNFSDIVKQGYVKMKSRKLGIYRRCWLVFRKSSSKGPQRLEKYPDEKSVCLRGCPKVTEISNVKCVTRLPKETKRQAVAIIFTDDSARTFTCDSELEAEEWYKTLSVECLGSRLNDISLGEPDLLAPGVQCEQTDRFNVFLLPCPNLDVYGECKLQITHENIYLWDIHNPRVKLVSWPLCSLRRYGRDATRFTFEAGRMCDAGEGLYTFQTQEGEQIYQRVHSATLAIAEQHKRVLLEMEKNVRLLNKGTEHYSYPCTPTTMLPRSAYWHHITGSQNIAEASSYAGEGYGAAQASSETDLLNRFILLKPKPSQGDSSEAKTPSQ

Row | Binder | phage ELISA signal ratio
16 | VIWTWNPMAGMEAWNI | 5.11
17 | PEQMEYWTWSPLHVSQ | 13.1
18 | IEWTHTNWEWNKMETQ | 11.9
19 | WPEGIKYTWVKEHETE | 8.42
20 | QWMDLNDLQWTYNPWY | 11.2

Target: T3, DVL1 406-503 DEP (domain begin residue: 406, domain end residue: 503), O14640
T3 chain: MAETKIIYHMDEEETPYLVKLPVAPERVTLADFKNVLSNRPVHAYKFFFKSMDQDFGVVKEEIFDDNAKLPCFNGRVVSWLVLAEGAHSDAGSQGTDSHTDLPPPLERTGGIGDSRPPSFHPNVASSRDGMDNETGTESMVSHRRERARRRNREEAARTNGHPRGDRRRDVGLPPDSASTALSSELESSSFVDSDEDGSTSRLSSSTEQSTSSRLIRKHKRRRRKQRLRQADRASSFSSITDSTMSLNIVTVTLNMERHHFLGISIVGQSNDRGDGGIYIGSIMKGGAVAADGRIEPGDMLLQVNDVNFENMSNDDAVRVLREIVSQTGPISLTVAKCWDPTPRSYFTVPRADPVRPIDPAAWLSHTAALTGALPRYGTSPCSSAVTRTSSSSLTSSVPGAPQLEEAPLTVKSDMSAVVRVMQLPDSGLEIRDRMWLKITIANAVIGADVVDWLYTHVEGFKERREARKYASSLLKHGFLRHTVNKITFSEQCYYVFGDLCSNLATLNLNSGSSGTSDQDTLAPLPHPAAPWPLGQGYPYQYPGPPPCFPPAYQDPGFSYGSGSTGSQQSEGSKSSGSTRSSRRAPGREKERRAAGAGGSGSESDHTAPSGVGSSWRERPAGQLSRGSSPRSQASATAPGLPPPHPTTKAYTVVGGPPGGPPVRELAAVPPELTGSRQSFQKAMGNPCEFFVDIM
Assay: as above
In short: as §1

Row | Binder | phage ELISA signal ratio
21 | VHWTLQSVTDWKWVPQ | 31.9

These binders were tested against DYNLL1 1-89 Dynein_light (domain begin residue: 1, domain end residue: 89), P63167 in the same assay as above.
In short: as §1

Sequence of DYNLL1 1-89 Dynein_light (domain begin residue: 1, domain end residue: 89), P63167 (P63167 whole entry): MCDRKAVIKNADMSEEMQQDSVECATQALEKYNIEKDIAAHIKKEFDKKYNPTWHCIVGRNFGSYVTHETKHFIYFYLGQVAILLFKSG

Row | Binder | phage ELISA signal ratio
22 | SQTEWDWLEREWKPSI | 19.4
23 | TQTSWWWSETPMFPFM | 3.08
24 | WTQTEDPWEYTWLDLV | 17.8

Target: T4, DVL3 407-503 DEP (domain begin residue: 407, domain end residue: 503), Q92997
T4 chain: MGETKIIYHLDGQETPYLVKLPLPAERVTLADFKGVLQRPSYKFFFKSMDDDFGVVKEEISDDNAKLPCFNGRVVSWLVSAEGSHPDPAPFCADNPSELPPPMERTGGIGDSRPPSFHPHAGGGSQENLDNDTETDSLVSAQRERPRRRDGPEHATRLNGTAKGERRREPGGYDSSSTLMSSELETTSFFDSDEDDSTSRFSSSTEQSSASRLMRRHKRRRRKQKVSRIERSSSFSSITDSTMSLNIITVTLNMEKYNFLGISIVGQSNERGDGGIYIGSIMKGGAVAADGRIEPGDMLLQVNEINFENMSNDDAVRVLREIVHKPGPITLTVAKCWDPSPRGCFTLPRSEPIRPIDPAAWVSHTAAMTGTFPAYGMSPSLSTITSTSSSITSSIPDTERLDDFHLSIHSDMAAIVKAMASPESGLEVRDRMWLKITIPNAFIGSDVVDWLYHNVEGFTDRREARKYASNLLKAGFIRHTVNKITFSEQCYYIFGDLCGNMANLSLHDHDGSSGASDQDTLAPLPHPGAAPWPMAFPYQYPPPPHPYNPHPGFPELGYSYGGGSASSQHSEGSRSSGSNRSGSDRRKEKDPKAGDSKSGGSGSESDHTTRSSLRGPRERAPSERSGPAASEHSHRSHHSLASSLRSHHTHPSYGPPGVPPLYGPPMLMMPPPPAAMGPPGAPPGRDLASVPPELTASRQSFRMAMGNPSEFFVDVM
Assay: as above
In short: as §1

Row | Binder | phage ELISA signal ratio
25 | PKYQFSLSAESLQWLM | 18.1

Target: T5, DOK3 213-322 IRS (domain begin residue: 213, domain end residue: 322), Q7L591
T5 chain: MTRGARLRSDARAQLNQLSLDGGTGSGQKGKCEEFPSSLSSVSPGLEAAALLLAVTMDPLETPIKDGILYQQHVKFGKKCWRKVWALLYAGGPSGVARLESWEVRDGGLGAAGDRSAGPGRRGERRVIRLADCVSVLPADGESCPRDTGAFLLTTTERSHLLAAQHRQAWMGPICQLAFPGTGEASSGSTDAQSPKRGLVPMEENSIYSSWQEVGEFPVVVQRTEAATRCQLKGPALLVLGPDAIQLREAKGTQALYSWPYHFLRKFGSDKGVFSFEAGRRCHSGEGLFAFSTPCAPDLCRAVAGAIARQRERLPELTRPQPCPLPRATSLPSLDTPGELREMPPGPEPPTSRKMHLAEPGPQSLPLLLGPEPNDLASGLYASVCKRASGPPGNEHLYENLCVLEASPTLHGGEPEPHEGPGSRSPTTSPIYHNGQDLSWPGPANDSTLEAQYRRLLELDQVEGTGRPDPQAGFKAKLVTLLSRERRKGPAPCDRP
Assay: as above
In short: as §1

Row | Binder | phage ELISA signal ratio
26 | EYKTMPWEEIMMPYNY | 3.85
27 | GHNEIMTIQQHATWLY | 5.54
28 | WEWSQEIWLPPHMMVD | 12.3
